Assay outcomes: PubChem BioAssay, National Center for Advancing Translational Sciences (NCATS)
HEK293 cAMP ctrl = qHTS Assay for Agonists of the Thyroid Stimulating Hormone Receptor: Activators of Intracellular cAMP Concentrations in Parental HEK 293 | parental HEK293 CNG cAMP sensor, membrane potential fluorescence | Potency, µM (top dose mostly 57.1 µM), actives largely listed as activators | 73,000 tested, 2.5% active | AID 938, 2007; note: nearly all actives have a fitted effect of over 55% in size
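Parental HEK 293 cells stably expressing a cAMP-gated CNG channel were loaded with membrane potential dye containing 100 uM RO 20-1724 for 60 min. Compound added for 30 min; depolarization read as fluorescence intensity at 590 nm.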
GBA activity = Glucocerebrosidase | AID 360, 2006 | Lysosomal acid glucosylceramidase (Homo sapiens), P04062 | purified enzyme, resorufin glucoside fluorescence (screen aimed at inhibitors), 20 min | 48,000 tested, 1.1% active | Potency, µM; in the data active = potency below about 15 µM; inconclusive = mostly about 16 µM to 33 µM;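 note: the screen sought inhibitors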
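Compounds titrated against 0.2 nM normal enzyme, 30 uM resorufin beta-D-glucopyranoside substrate, citrate/phosphate buffer with taurocholate and tween-20, pH 5.9. Reaction ran 20 min at room temperature; fluorescence (Ex 548/Em 600) gave AC50.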
Bst PK mod = Pyruvate Kinase. purified pyruvate kinase, luminescence ATP production; ribose 5-phosphate activator present at AC10. Potency, µM. 51,000 tested, 1.2% active; in the data active = potency below about 11 µM; inconclusive = mostly about 12 µM to 25 µM;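 the screen sought inhibitors and activators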
TSHR agonist = qHTS Assay for Agonists of the Thyroid Stimulating Hormone Receptor | Thyrotropin receptor (Homo sapiens), P16473 | HEK293-CNG-TSHR cells (CNG channel as cAMP sensor), membrane potential dye, cAMP | Potency, µM (top dose mostly 57.1 µM), most hits filed as activators | 73,000 tested, 0.48% active | AID 926, 2007; active = well fitted activation curve with a large enough effect in the main read-out, with a control signal flat, not every such curve was filed as active; inconclusive = small, poorly fitted or top-dose-only effect, or a change in a side signal; inactive = no such curve, though single readings can be large or run the other way; reference of the percent scale not stated here;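 note: the control signal comes from parental cells without the receptor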
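HEK 293 cells stably expressing TSHR and a modified CNG channel, with CNG-only parental cells as counterscreen, were preloaded 60 min at room temperature with membrane potential dye containing 100 uM RO 20-1724. Compound exposure was 30 min, and depolarization was read as fluorescence at 590 nm.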
Casp1 inh = qHTS Assay for Allosteric/Competitive Inhibitors of Caspase-1 | Potency, µM (highest dose often 57.5 µM), hits mostly inhibitors | P29466 | 75,000 tested, 0.03% active | Caspase-1 enzyme, Ac-WEHD-AFC fluorogenic rate
Target sequence (P29466 120-297 limits assumed): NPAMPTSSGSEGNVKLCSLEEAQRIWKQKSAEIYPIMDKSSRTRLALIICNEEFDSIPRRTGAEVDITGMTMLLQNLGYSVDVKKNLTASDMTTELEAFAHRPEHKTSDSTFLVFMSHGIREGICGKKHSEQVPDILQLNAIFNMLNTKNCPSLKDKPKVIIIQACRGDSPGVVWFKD
Target sequence (P29466 317-404 limits assumed): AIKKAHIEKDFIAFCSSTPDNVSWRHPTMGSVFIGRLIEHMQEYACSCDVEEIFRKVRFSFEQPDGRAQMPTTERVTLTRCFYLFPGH
Caspase-7 inhib = qHTS Assay for Allosteric/Competitive Inhibitors of Caspase-7; P55210; recombinant caspase-7, Ac-DEVD-AFC fluorescence rate; Potency, µM (highest dose often 57.5 µM), most hits filed as inhibitors; 75,000 tested, 0.02% active; AID 889, 2007; active = well fitted inhibition curve with a large enough effect in the main read-out, with a control signal flat, not every such curve was filed as active; inconclusive = small, poorly fitted or top-dose-only effect, or a change in a side signal
Target sequence (P55210 24-198 limits assumed): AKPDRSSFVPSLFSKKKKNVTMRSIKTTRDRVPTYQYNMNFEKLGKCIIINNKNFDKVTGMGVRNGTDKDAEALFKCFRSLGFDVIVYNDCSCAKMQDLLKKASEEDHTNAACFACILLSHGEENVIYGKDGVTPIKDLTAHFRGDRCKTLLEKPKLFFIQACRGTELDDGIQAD
Target sequence (P55210 207-303 limits assumed): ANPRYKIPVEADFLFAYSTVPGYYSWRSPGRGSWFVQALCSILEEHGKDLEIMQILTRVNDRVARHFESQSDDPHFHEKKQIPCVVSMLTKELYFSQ
parental cAMP = Confirmation Concentration-Response Assay for Agonists of the Thyroid Stimulating Hormone Receptor: Activators of Intracellular cAMP Concentrations in Parental HEK 293; 150 tested, under 10 active; activity change, negative = inhibition, % at 32.9 µM; parental HEK293 CNG biosensor, cAMP membrane potential fluorescence; shares compounds with TSHR agonist
Numbers stand for hits; . = inactive; ? = inconclusive; / = no result given; [ ] = dose if it differs, or a comment. Only some compounds are listed: those with a hit (about 4% of all), similar ones and a draw of the others. Unless noted, calls come from the whole dose curve; as a rule, active = well fitted curve in the direction sought with a large enough effect; inconclusive = small, poorly fitted or top-dose-only effect, or another doubt; inactive = no such curve, though single readings can be large; an effect the other way counts as inactive or inconclusive.

SMILES	HEK293 cAMP ctrl	GBA activity	Bst PK mod	TSHR agonist	Casp1 inh	Caspase-7 inhib	parental cAMP
CCCCCCCCCCCCCCCCCC(=O)NC[C@@H](COP(=O)([O-])OCC[N+](C)(C)C)OCC	.	/	/	.	.	.	/
Cn1c(=O)[nH]c(=O)c2c1nc(N1CCCCCC1)n2CCCSc1nc2ccccc2o1	.	.	.	.	.	.	.
COc1ccc(C(C(=O)NC2CCCC2)N(CCN(C)C)C(=O)c2snc(C(N)=O)c2N)cc1 (stereo unspecified)	.	.	.	.	.	.	/
Cc1cccc(C)c1OC[C@@H](N)C(C)C	.	/	/	.	.	.	/
COCCNC(=O)C(c1ccccc1)N(Cc1cccs1)C(=O)Cn1nnc2ccccc21 (stereo unspecified)	.	.	.	13µM	.	.	.
Cc1ccccc1N1OC2C(=O)N(c3ccc(F)cc3)C(=O)C2C1c1ccccn1 (stereo unspecified)	20µM	.	.	?	.	.	/
Cc1ccc(S(=O)(=O)NC(=O)Nn2c(C)nnc2C)cc1	.	/	/	.	.	.	.
CC(C)CNC(=O)O	.[11.4 µM]	/	/	.[11.4 µM]	.[11.5 µM]	.[11.5 µM]	/
O=C(Nc1ccccc1)N1CC2(CCN(C(=O)c3cc(C(F)(F)F)cc(C(F)(F)F)c3)CC2)C1	.	/	/	.	.	.	/
COc1ccc(CNc2nc(SC)n[nH]2)cc1OC	.	.	.	.	.	.	.
O=C(CSc1nc2scc(-c3ccco3)c2c(=O)n1-c1ccccc1)N1CCOCC1	.	?	.	16µM	.	.	.
Cc1ccc2nc(-c3ccc(N)cc3)sc2c1S(=O)(=O)O	.	/	/	.	/	?	/
Cc1ccc(S(=O)(=O)N2CCC(C(=O)NCCCN3CCCCCC3)CC2)cc1	.	.	10	4µM	.	.	.
CN(C)c1oc(-c2ccccc2F)nc1C#N	.	/	/	.	.	.	/
Cc1cc(Cl)c(S(=O)(=O)Nc2ccc3c(c2)OCO3)cc1OCC(N)=O	.	.	.	13µM	.	.	.
Cc1nn(C)c(C)c1S(=O)(=O)N(CC(=O)Nc1ccccn1)c1ccc(C(C)C)cc1	.	/	/	10µM	.	.	.
O=C1C=C(NCc2ccccc2)C2(CCCCC2)O1	.[11.4 µM]	/	/	/	.	.	.
CC1(C)CC(=O)C2=C(C1)OC(N)=C(C#N)C2CCc1ccccc1 (stereo unspecified)	.	/	.	20µM	.	.	.
C[C@H]1CN(CCO)CCN1c1ccccc1	.[11.4 µM]	/	/	.[11.4 µM]	.[11.5 µM]	.[11.5 µM]	/
Cc1noc(C)c1-c1cncnc1NCc1ccccc1	.	/	/	.	.	.	/
CC1(C)OC(C(O)(c2cccc3c2oc2ccccc23)c2cccc3c2oc2ccccc23)C(C(O)(c2cccc3c2oc2ccccc23)c2cccc3c2oc2ccccc23)O1 (stereo unspecified)	.[11.4 µM]	/	/	.[11.4 µM]	.[11.5 µM]	.[11.5 µM]	/
CC(C)c1nnc(NC(=O)CCC(=O)NCc2ccc3c(c2)OCO3)s1	.	/	.	.	.	.	.
COc1ccc(-c2cc(C(F)(F)F)nc(SCCC(=O)N3CCOCC3)n2)cc1	.	.	.	20µM	.	.	.
Cc1cnc(CNc2nc(-c3ccc(N(C)C)cc3)nc3ccccc23)cn1	.	/	/	?	.	.	/
Nc1ncn([C@H]2O[C@@H](CO)[C@@H](O)[C@@H]2O)c(=O)n1	.	/	/	.	.	.	/
SMILES	HEK293 cAMP ctrl	GBA activity	Bst PK mod	TSHR agonist	Casp1 inh	Caspase-7 inhib	parental cAMP
CN1CCN(Cc2nc3cccc4c3c([n+]2[O-])-c2ccccc2-4)CC1	.[11.4 µM]	/	/	.[11.4 µM]	.[11.5 µM]	.[11.5 µM]	/
Clc1ccc(/C=C\c2nc(Cl)c(-c3ccc(Cl)cc3)c(Cl)n2)cc1	.[11.4 µM]	/	/	.[11.4 µM]	.[11.5 µM]	.[11.5 µM]	/
CCS(=O)(=O)N1CCN(C(C)CCc2ccccc2)CC1 (stereo unspecified)	.[11.4 µM]	/	/	/	.	.	.
COC(=O)c1cc(NC2c3ccccc3C(=O)N2c2cccnc2)cc(C(=O)OC)c1 (stereo unspecified)	.	/	/	16µM	.	.	.
CC(C)NC(=O)C1CCCN(c2nnc(-n3cccc3)s2)C1 (stereo unspecified)	?	/	/	?	.	.	/
CCn1c(=O)c(C(=O)CN2CCCc3ccccc32)c(N)n(Cc2ccccc2)c1=O	.	.	.	.	.	.	.
O=c1cnc2cnc(Oc3ccccc3)nc2n1Cc1ccc(F)cc1	?	/	/	?	.	.	/
CC[C@](N)(C(=O)O)C(C)C	.[11.4 µM]	/	/	.[11.4 µM]	.[11.5 µM]	.[11.5 µM]	/
CC(=O)N1CCN(c2ccc(NCc3ccccc3)cc2)CC1	.	13	.	.	.	.	/
Nc1cc(CN2C(=O)c3ccccc3C2=O)cc(Cl)c1O	.	.	.	.	.	.	.
Cc1cc(=O)[nH]c(SCCOc2ccc3c(c2)CCC3)n1	.	.	.	/	.	.	.
O=C1OC(=O)[C@@H]2[C@@H]1[C@@H]1CC[C@H]2O1	.	/	/	.	.	.	/
CC1=CCC2C(=O)N(c3ccc(Br)cc3C)C(=O)C2C1 (stereo unspecified)	.	.	.	25µM	.	.	.
CCC(C)N1CC(O)=C(c2nc3ccccc3[nH]2)C1=N (stereo unspecified)	.	/	/	.	.	/	/
Oc1ccccc1-c1cc(C(F)(F)C(F)F)nc(-c2ccccc2)n1	?	/	.	?	.	.	.
CCOc1ccc(N(C(C)C(=O)Nc2ccc(OC)cc2)S(C)(=O)=O)cc1 (stereo unspecified)	.[11.4 µM]	/	/	.[11.4 µM]	.	.	.
CCOC(=O)C1C(=O)Nc2nc(C)nn2C1c1ccccc1 (stereo unspecified)	.	.	.	4µM	.	.	.
O=C(O)c1ccc(C(=O)O)c(C(=O)Nc2ccc3c(c2)Cc2ccccc2-3)c1	.[11.4 µM]	/	/	.[11.4 µM]	.[11.5 µM]	.[11.5 µM]	/
Cc1occc1-c1nnc(SCC(=O)NCc2ccco2)n1CC(C)C	.	/	.	20µM	.	.	.
CCOc1ccccc1N1CCN(S(=O)(=O)c2ccc(Cl)s2)CC1	.	.	?	.	.	.	/
FC(F)(F)c1ccccc1-c1ccc2ncnc(NC3CC3)c2c1	32µM	/	/	?	.	.	/
Cc1cccc(CNc2ncncc2-c2cccc(NS(C)(=O)=O)c2)c1	?	/	/	?	.	.	/
Cc1cc(C)nc(SC2=CS(=O)(=O)c3ccccc32)n1	.	.	.	.	.	.	/
CCCn1c(N2CCN(C(=O)N3CCCCC3)CC2)nc2ccccc21	.	/	.	.	.	.	/
